Test results: publication PMC11102866, “Nucleosome-bound NR5A2 structure reveals pioneer factor mechanism by DNA minor groove anchor competition”

B1: 95 (nucleosome)
DNA 1: ATCCTGGAGAATCCCGGTGCCGAGGCCGCTCAATTGGTCGTAGACAGCTCTAGCACCGCTTAAACGCACGTACGCGCTGTCCCCCGCGTTTTAACCGTCAAGGCCATTACTCCCTAGTCTCCAGGCACGTGTCAGATATATACATCCTGTGAT
DNA 2: ATCACAGGATGTATATATCTGACACGTGCCTGGAGACTAGGGAGTAATGGCCTTGACGGTTAAAACGCGGGGGACAGCGCGTACGTGCGTTTAAGCGGTGCTAGAGCTGTCTACGACCAATTGAGCGGCCTCGGCACCGGGATTCTCCAGGAT
modifications: reconstituted with mouse histones H2A, H2B, H3.3 and H4
B2: 100 (nucleosome)
DNA 1: ATCCTGGAGAATCCCGGTGCCGAGGCCGCTCAATTGGTCGTAGACAGCTCTAGCACCGCTTAAACGCACGTACGCGCTGTCCCCCGCGTTTTAACCGCCAAGTCAAGGCCACCCTAGTCTCCAGGCACGTGTCAGATATATACATCCTGTGAT
DNA 2: ATCACAGGATGTATATATCTGACACGTGCCTGGAGACTAGGGTGGCCTTGACTTGGCGGTTAAAACGCGGGGGACAGCGCGTACGTGCGTTTAAGCGGTGCTAGAGCTGTCTACGACCAATTGAGCGGCCTCGGCACCGGGATTCTCCAGGAT
modifications: reconstituted with mouse histones H2A, H2B, H3.3 and H4
B3: 96 (nucleosome)
DNA 1: ATCCTGGAGAATCCCGGTGCCGAGGCCGCTCAATTGGTCGTAGACAGCTCTAGCACCGCTTAAACGCACGTACGCGCTGTCCCCCGCGTTTTAACCGCTCAAGGCCATACTCCCTAGTCTCCAGGCACGTGTCAGATATATACATCCTGTGAT
DNA 2: ATCACAGGATGTATATATCTGACACGTGCCTGGAGACTAGGGAGTATGGCCTTGAGCGGTTAAAACGCGGGGGACAGCGCGTACGTGCGTTTAAGCGGTGCTAGAGCTGTCTACGACCAATTGAGCGGCCTCGGCACCGGGATTCTCCAGGAT
modifications: reconstituted with mouse histones H2A, H2B, H3.3 and H4
B4: 99 (nucleosome)
DNA 1: ATCCTGGAGAATCCCGGTGCCGAGGCCGCTCAATTGGTCGTAGACAGCTCTAGCACCGCTTAAACGCACGTACGCGCTGTCCCCCGCGTTTTAACCGCCAATCAAGGCCATCCCTAGTCTCCAGGCACGTGTCAGATATATACATCCTGTGAT
DNA 2: ATCACAGGATGTATATATCTGACACGTGCCTGGAGACTAGGGATGGCCTTGATTGGCGGTTAAAACGCGGGGGACAGCGCGTACGTGCGTTTAAGCGGTGCTAGAGCTGTCTACGACCAATTGAGCGGCCTCGGCACCGGGATTCTCCAGGAT
modifications: reconstituted with mouse histones H2A, H2B, H3.3 and H4
B5: 98 (nucleosome)
DNA 1: ATCCTGGAGAATCCCGGTGCCGAGGCCGCTCAATTGGTCGTAGACAGCTCTAGCACCGCTTAAACGCACGTACGCGCTGTCCCCCGCGTTTTAACCGCCATCAAGGCCACTCCCTAGTCTCCAGGCACGTGTCAGATATATACATCCTGTGAT
DNA 2: ATCACAGGATGTATATATCTGACACGTGCCTGGAGACTAGGGAGTGGCCTTGATGGCGGTTAAAACGCGGGGGACAGCGCGTACGTGCGTTTAAGCGGTGCTAGAGCTGTCTACGACCAATTGAGCGGCCTCGGCACCGGGATTCTCCAGGAT
modifications: reconstituted with mouse histones H2A, H2B, H3.3 and H4
B6: 5 (nucleosome)
DNA 1: ATCCTGGTCAAGGCCAGTGCCGAGGCCGCTCAATTGGTCGTAGACAGCTCTAGCACCGCTTAAACGCACGTACGCGCTGTCCCCCGCGTTTTAACCGCCAAGGGGATTACTCCCTAGTCTCCAGGCACGTGTCAGATATATACATCCTGTGAT
DNA 2: ATCACAGGATGTATATATCTGACACGTGCCTGGAGACTAGGGAGTAATCCCCTTGGCGGTTAAAACGCGGGGGACAGCGCGTACGTGCGTTTAAGCGGTGCTAGAGCTGTCTACGACCAATTGAGCGGCCTCGGCACTGGCCTTGACCAGGAT
modifications: reconstituted with mouse histones H2A, H2B, H3.3 and H4
B7: 101 (nucleosome)
DNA 1: ATCCTGGAGAATCCCGGTGCCGAGGCCGCTCAATTGGTCGTAGACAGCTCTAGCACCGCTTAAACGCACGTACGCGCTGTCCCCCGCGTTTTAACCGCCAAGGTCAAGGCCACCTAGTCTCCAGGCACGTGTCAGATATATACATCCTGTGAT
DNA 2: ATCACAGGATGTATATATCTGACACGTGCCTGGAGACTAGGTGGCCTTGACCTTGGCGGTTAAAACGCGGGGGACAGCGCGTACGTGCGTTTAAGCGGTGCTAGAGCTGTCTACGACCAATTGAGCGGCCTCGGCACCGGGATTCTCCAGGAT
modifications: reconstituted with mouse histones H2A, H2B, H3.3 and H4
B8: 97 (nucleosome)
DNA 1: ATCCTGGAGAATCCCGGTGCCGAGGCCGCTCAATTGGTCGTAGACAGCTCTAGCACCGCTTAAACGCACGTACGCGCTGTCCCCCGCGTTTTAACCGCCTCAAGGCCAACTCCCTAGTCTCCAGGCACGTGTCAGATATATACATCCTGTGAT
DNA 2: ATCACAGGATGTATATATCTGACACGTGCCTGGAGACTAGGGAGTTGGCCTTGAGGCGGTTAAAACGCGGGGGACAGCGCGTACGTGCGTTTAAGCGGTGCTAGAGCTGTCTACGACCAATTGAGCGGCCTCGGCACCGGGATTCTCCAGGAT
modifications: reconstituted with mouse histones H2A, H2B, H3.3 and H4

Each binder was assayed against NR5A2 wild type;histone octamer (Homo sapiens;, UniProt O00482;C0HKE1;Q6ZWY9;P84244;P62806 1-541;2-130;2-126;2-136;2-103, |) (assay: SeEN-seq (EMSA of nucleosome library followed by sequencing); 0.8 uM human NR5A2; 20 mM Tris-HCl pH 7.5, 120 mM NaCl, 1 mM MgCl2, 10 uM ZnCl2, 1 mM DTT, 100 ug/ml BSA, room temperature, 30 min; 0.1 uM nucleosome library; high values mean tight binding).

With B1 as the binder, how does the binding signal read?
Its binding signal is 1.87 log2 enrichment (bound/unbound, relative to Widom 601).

For B2, which binding signal is on record?
Its binding signal is 0.655 log2 enrichment (bound/unbound, relative to Widom 601).

With B3 as the binder, how does the binding signal read?
Its binding signal is 1.16 log2 enrichment (bound/unbound, relative to Widom 601).

With B4 as the binder, how does the binding signal read?
The binding signal was 0.545 log2 enrichment (bound/unbound, relative to Widom 601).

How did the binding signal turn out when B5 was run?
Its binding signal is 0.701 log2 enrichment (bound/unbound, relative to Widom 601).

For B7, which binding signal is on record?
The binding signal was 2.38 log2 enrichment (bound/unbound, relative to Widom 601).

For B8, which binding signal is on record?
Its binding signal is 0.742 log2 enrichment (bound/unbound, relative to Widom 601).

These binders were tested against mouse Nr5a2 wild type;histone octamer (Mus musculus;, UniProt P45448;C0HKE1;Q6ZWY9;P84244;P62806 1-560;2-130;2-126;2-136;2-103, |) (assay: SeEN-seq (EMSA of nucleosome library followed by sequencing); 1.2 uM mouse Nr5a2; 20 mM Tris-HCl pH 7.5, 120 mM NaCl, 1 mM MgCl2, 10 uM ZnCl2, 1 mM DTT, 100 ug/ml BSA, room temperature, 30 min; 0.1 uM nucleosome library; high values mean tight binding).

Which binding signal does the source give for B1 here?
Its binding signal is 1.29 log2 enrichment (bound/unbound, relative to Widom 601).

With B2 as the binder, how does the binding signal read?
The binding signal was 0.488 log2 enrichment (bound/unbound, relative to Widom 601).

B3 was tested. Which binding signal did it give?
Its binding signal is 1.04 log2 enrichment (bound/unbound, relative to Widom 601).

For B4, which binding signal is on record?
The binding signal was 0.468 log2 enrichment (bound/unbound, relative to Widom 601).

For B5, which binding signal is on record?
The binding signal was 0.557 log2 enrichment (bound/unbound, relative to Widom 601).

B6 was tested. Which binding signal did it give?
Its binding signal is 1.14 log2 enrichment (bound/unbound, relative to Widom 601).

Which binding signal does the source give for B7 here?
The binding signal was 1.47 log2 enrichment (bound/unbound, relative to Widom 601).

For B8, which binding signal is on record?
The binding signal was 0.636 log2 enrichment (bound/unbound, relative to Widom 601).
